# According to article PMC4336329 (PLoS ONE, 2015):
# Hit rate of the full screen: of about 310,000 compounds, about 14,000 (4.5%) showed an effect of 50% or more. The effect is printed as a negative number. What follows is part of a selection rich in strong results, with near analogues and random picks from the rest.
# Biological target: human ether-à-go-go-related gene (hERG) potassium channel (human, UniProt Q12809)
# Test: primary screen, population patch clamp on CHO cells stably expressing hERG; higher = less effect of the substance
# 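Note: peak tail current of the secondary pulse compared with the same well before compound.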
# Chain of human ether-à-go-go-related gene (hERG) potassium channel (Q12809 whole entry, looked up): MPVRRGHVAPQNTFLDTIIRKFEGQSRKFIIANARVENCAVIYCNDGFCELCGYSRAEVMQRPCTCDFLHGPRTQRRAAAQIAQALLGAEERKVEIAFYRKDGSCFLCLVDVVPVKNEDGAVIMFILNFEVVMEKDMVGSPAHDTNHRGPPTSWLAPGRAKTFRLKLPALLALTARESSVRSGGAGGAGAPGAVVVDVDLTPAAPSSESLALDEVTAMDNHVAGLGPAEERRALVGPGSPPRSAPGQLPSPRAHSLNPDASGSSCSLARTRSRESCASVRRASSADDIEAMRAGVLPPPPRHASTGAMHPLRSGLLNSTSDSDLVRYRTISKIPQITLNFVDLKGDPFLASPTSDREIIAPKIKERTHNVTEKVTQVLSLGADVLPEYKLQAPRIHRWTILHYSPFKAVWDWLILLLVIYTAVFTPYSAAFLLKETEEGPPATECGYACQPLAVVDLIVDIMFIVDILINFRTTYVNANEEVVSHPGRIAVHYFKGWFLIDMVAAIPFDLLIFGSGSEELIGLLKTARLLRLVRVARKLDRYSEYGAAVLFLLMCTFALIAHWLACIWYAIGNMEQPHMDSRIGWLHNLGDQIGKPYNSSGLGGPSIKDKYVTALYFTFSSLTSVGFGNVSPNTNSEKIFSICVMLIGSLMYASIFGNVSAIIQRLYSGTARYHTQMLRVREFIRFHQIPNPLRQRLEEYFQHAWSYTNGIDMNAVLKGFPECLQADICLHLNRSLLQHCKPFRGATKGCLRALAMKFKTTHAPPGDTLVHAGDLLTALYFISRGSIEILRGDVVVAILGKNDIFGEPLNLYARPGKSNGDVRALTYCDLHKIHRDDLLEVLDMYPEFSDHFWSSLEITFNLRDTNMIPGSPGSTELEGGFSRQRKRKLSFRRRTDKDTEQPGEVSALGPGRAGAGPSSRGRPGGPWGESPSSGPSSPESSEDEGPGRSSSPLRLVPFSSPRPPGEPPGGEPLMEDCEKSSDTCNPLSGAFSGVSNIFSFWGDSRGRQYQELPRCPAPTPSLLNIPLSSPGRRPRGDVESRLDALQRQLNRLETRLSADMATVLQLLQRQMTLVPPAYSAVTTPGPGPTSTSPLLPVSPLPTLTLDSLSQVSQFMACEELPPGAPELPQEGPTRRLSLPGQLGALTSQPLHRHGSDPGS
row,SMILES,"hERG current change (%, negative = inhibition) at 10uM [%]"
1,OC(CN1CCN(C(c2ccccc2)c2ccccc2)CC1)c1ccccc1 (stereo not drawn),-30.8
2,COc1ccc2c(c1)cc1n2CCN=C1NN.Cl.O,2.89
3,O=C(CCSCCc1ccccn1)Nc1nccs1,30.1
4,Cc1ccc(NC(=O)C(C)Sc2nnc(-c3cccnc3)n2-c2ccccc2)cc1 (stereo not drawn),-81.4
5,O=C(CSc1nnc(CNC(=O)c2ccco2)o1)Nc1nc2ccccc2s1,16.1
6,O=C(Nc1nc2ccccc2s1)C1CCN(C(=O)c2ccco2)CC1,-41.9
7,COc1ccc(OCCN2CCN(C(=O)c3ccc(OC(F)F)c(OC)c3)CC2)cc1,-72.6
8,CC(=O)OCC1(C)CN(c2ccccc2)NC1=O (stereo not drawn),13.7
9,Nc1ncncc1-c1ccc2ccccc2c1,-7.48
10,CSc1cccc(CN2CCN(CCC(C)C)C(CCO)C2)c1 (stereo not drawn),-33.2
11,COC(CNC(=O)c1ccc2c(c1)nc(C)n2-c1cccc(C)c1)OC,0.933
12,CN(C)CCN(C(=O)CCc1ccccc1)c1nc2c(F)cc(F)cc2s1.Cl,-33.4
13,Cc1ccc(C)c(N2CCN(C(=O)c3ccc(CS(=O)Cc4ccc(Cl)cc4)o3)CC2)c1 (stereo not drawn),-26.9
14,O=C1COc2ccc(S(=O)(=O)CCC(=O)NC3CCCCC3)cc2N1,11.8
15,Cc1ccccc1NC(=O)Cn1c(NCC(C)O)nc2ccccc21 (stereo not drawn),-2.11
16,CCOC(=O)c1c(C)[nH]c(C(=O)N/N=C/c2cc([N+](=O)[O-])ccc2O)c1C,33.7
17,Clc1ccc(-n2nnnc2-c2cnc3ccccc3c2-c2ccccc2)cc1,1.26
18,COc1ccccc1NC(=O)c1ccc(NC(=O)CN2CCN(C(=O)c3ccco3)CC2)cc1,-72.9
19,c1ccc2cc(OCCN3CCCC3)ccc2c1,-33.1
20,COc1ccc(S(=O)(=O)NCC2CCCN(C(=O)c3ccccc3)C2)cc1 (stereo not drawn),8.3
21,CC(=O)Nc1ccc(S(=O)(=O)NC2=NCN(C)CN2)cc1,2.76
22,CCOC(=O)C1CCN(c2cc(C)nc3ccc(OC)cc23)CC1,-73.8

row,SMILES,"hERG current change (%, negative = inhibition) at 10uM [%]"
1,CC(C)C(=O)NC(=S)Nc1ccccc1C(F)(F)F,10.4
2,COCCCn1c(=NC(C)=O)c(C#N)cc2c(=O)n3cccc(C)c3nc21,-49.7
3,O=C(Nc1ccc2c(c1)CCC2)c1cccs1,24.7
4,Cc1ccc(C)c(CN2CCC(n3nccc3NC(=O)CCCc3ccccc3)CC2)c1,-54.8
5,CCOc1ccc(Nc2nc(N)nc(CN3CCN(c4ccccc4F)CC3)n2)cc1,-80.8
6,C/C(CC(=O)N1CCCC1)=N\NC(=O)c1cc2ccccc2cc1O,4.98
7,CCc1c(C)sc(NC(=O)OC)c1C(=O)N1CCCCC1,-4.94
8,CCOc1ccc(N2C(=O)CC(N3CCN(c4ccc(Cl)cc4)CC3)C2=O)cc1 (stereo not drawn),18.5
9,CCn1c(SCC(=O)Nc2cc(C)on2)nc2c(c1=O)SC(C)C2 (stereo not drawn),-4.2
10,CCOC(=O)CSc1nc(C)c2ccccc2n1,0.921
11,COc1ccc(C2CC(c3ccc(OC)cc3)n3nc(NC(=O)c4cccs4)nc3N2)cc1 (stereo not drawn),-13.9
12,CN1/C(=C\C(=O)COC(=O)C2COc3ccccc3O2)C(C)(C)c2ccccc21 (stereo not drawn),9.13
13,COc1ccccc1Cn1c(=O)c2ccccc2n2c(SCC(=O)N3CCCCC3)nnc12,15.2
14,O=C(NCc1ccccc1)C12CN(Cc3ccccc3)CC1C(c1ccc([N+](=O)[O-])cc1)=NO2 (stereo not drawn),-67.1
15,O=C(CSc1nnc(-c2ccncc2)n1Cc1ccco1)Nc1ccccc1F,-20.4
16,COc1ccccc1CNCc1cc(OC)c(OC)cc1OC,-10.3
17,Cc1cc(OCc2cc(C(=O)NCc3cc(C(C)C)no3)no2)cc(C)c1Cl,9.79
18,O=c1c2ccc([N+](=O)[O-])cc2ncn1CCOc1ccccc1,-8.16
19,Brc1ccc2c(c1)OCCOCCOCCOCCOCCOCCO2,-70.8
20,COc1ccc(OCCn2c(N)nc3ccccc32)cc1,-67.4
21,COc1ccc(-c2nnc(SCC(=O)c3cccs3)o2)cc1,-8.4
22,O=C(Nc1ccccc1F)c1ccccc1-c1ccc(C(F)(F)F)cc1,-5.12

row,SMILES,"hERG current change (%, negative = inhibition) at 10uM [%]"
1,O=C(NCCc1ccc(F)cc1)C(=O)NCC1CCCN1S(=O)(=O)c1cccs1 (stereo not drawn),-57.6
2,CCCn1c2ccccc2c2cnn(CC(=O)NCCOC)c(=O)c21,-5.71
3,NC(=S)N1CCCc2ccccc21,-3.03
4,COc1cccc(NC(=O)C2C3C=CC(O3)C2C(=O)O)c1 (stereo not drawn),10.6
5,Cc1ccc(C(=O)N2CCN(S(=O)(=O)c3ccc(C)c([N+](=O)[O-])c3)C2)cc1,-42.7
6,CN(c1ccccc1)S(=O)(=O)c1cccc(NC(=O)Cn2cnc3c2c(=O)n(C)c(=O)n3C)c1,-52.6
7,COc1ccc(NC(=O)c2c(C)noc2-c2snnc2C)cc1,-1.51
8,Cn1c(-c2ccccc2)cnc1NCc1cccc([N+](=O)[O-])c1,-72
9,Cc1cc(C)c2sc(N(CCCN(C)C)C(=O)COc3ccc(Cl)cc3)nc2c1.Cl,-1.13
10,Cl.N=c1sccn1CC(=O)N1N=C(c2ccc(Cl)cc2)CC1c1ccco1 (stereo not drawn),-79.5
11,COc1ccc(CNC(=O)C/C(C)=N/NC(=O)Cc2ccc(OC)cc2)cc1,3.39
12,COc1cc(CC(=O)N2CCC(n3nccc3NC(=O)C3CC3)CC2)cc(OC)c1OC,12.8
13,O=C(NCCC1=CCCCC1)c1ccc(-n2cncn2)c([N+](=O)[O-])c1,-22.5
14,COc1ccc(C(=O)N2CCN(CCCc3ccccc3)CC2)cc1OC.O=C(O)C(=O)O,-73.3
15,CC(=O)OC1COC(n2ccc3cc([N+](=O)[O-])ccc32)C(OC(C)=O)C1OC(C)=O (stereo not drawn),-12.2
16,COC(=O)c1ccc(NC(=O)COc2cccc(-n3cnnn3)c2)cc1,6.77
17,Cc1ccc(NC(=O)CSc2nnc([C@H](C)NC(=O)OC(C)(C)C)o2)c(C)c1,-6.67
18,O=C1CN(C(=O)c2ccccc2Br)C(c2ccc(F)cc2)c2cc(F)ccc2N1 (stereo not drawn),-61.6
19,O=C(NCc1ccc(Cl)cc1)C(=O)NCC1OCCN1C(=O)c1cccs1 (stereo not drawn),-7.77
20,Brc1ccc2c(c1)C(C1=NCCN1)c1ccccc1CS2.O=C(O)/C=C\C(=O)O (stereo not drawn),-20.3
21,COCCN1CC(=O)N2C(c3cccc(OC)c3)c3[nH]c4ccccc4c3C[C@H]2C1=O (stereo partly drawn),-38.6
22,CCCCC(=O)Nc1cccc(NC(=S)NC(=O)C(C)C)c1,3.44

row,SMILES,"hERG current change (%, negative = inhibition) at 10uM [%]"
1,COc1ccc(C(=O)CN2CCN(c3ncccn3)CC2)cc1.O=C(O)C(=O)O,5.13
2,COC(=O)c1ccccc1NC(=O)CN1CCOCC1,5.86
3,Cc1ccc(OCC(O)Cn2c3ccccc3c3ccccc32)cc1 (stereo not drawn),8.1
4,CC(C)(C)/C=N/NC(=O)CNC(=O)c1ccc2c(c1)OCCO2,15.6
5,CC1CCCCN1S(=O)(=O)c1ccc2[nH]c(=O)cc(C(=O)NCCCN3CCCCCC3)c2c1 (stereo not drawn),17
6,CC1CCN(CCCCOc2ccc([N+](=O)[O-])cc2)CC1,-74.7
7,C/C=C/c1ccc(OCCCNC)c(OC)c1.O=C(O)C(=O)O,-44.6
8,COc1ccc(OC(C)C(=O)NCC2CCCO2)cc1 (stereo not drawn),18.5
9,Cc1ccccc1S(=O)(=O)Cc1ccc(C(=O)NCCCN2CCC(C)CC2)o1,-36.2
10,Clc1ccc(N2CCN(Cc3ccc(Br)o3)CC2)cc1,7.93
11,Oc1ccc(/C(Cc2ccccn2)=N\Nc2ccccc2)c(O)c1,8.76
12,COc1cccc(CN(C)Cc2nc3cc(C(F)(F)F)ccc3c(=O)[nH]2)c1,-3.19
13,COc1ccccc1C(=O)n1nc(-c2ccccc2)nc1N,0.335
14,CCC(C)C(NC(=O)C1CCC(C)CC1)C(=O)Nc1ccc(OC)cc1OC (stereo not drawn),-4.26
15,COc1cc(C)ccc1OCCCCN1CC(C)OC(C)C1.O=C(O)C(=O)O (stereo not drawn),-9.65
16,CCN1C(=O)C(CC(=O)Nc2ccc(OC)cc2)N(CCCN2CCN(c3ccc(OC)cc3)CC2)C1=S (stereo not drawn),-68
17,COc1ccc(C2C(C(=O)OCC3CCCO3)=C(C)NC3=C2C(=O)CC(c2ccco2)C3)cc1O (stereo not drawn),5.72
18,CNC(=O)C(C)c1ncc(C(F)(F)F)cc1Cl (stereo not drawn),17.6
19,Cn1c(SCC(=O)N/N=C/c2ccc(O)c(O)c2)nc2ccccc21,4.68
20,Br.N=c1n(CC(=O)c2ccc([N+](=O)[O-])cc2)c2ccccc2n1Cc1ccc(Cl)cc1,-14.3
21,COc1cccc(CC2(CO)CCCN(Cc3[nH]c4ccc(C)cc4c3C)C2)c1 (stereo not drawn),-74.7
